Among the data in PubChem BioAssay (Tox21) are Potency and outcome values, retold here.

Inconclusive results are not listed. Activity calls are given as the source filed them. Unless noted, calls come from the whole dose curve; as a rule, active = well fitted curve in the direction sought with a large enough effect in the repeat runs; inconclusive = weak or mixed curves; inactive = no such curve, though single readings can be large; an effect the other way counts as inactive or inconclusive.

Assay [1] can be described thus: qHTS assay for identifying genotoxic compounds that show differential cytotoxicity against isogenic chicken DT40 cell lines with known DNA damage response pathways - wild type cell line (AID 743012). Note: nearly all actives have a fitted effect of over 60% in size. Note: potency is the fitted concentration of half-maximal effect. The essentials:
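Viability of DNA repair-proficient chicken DT40 cells was assessed by CellTiter-Glo luminescence following 40 h compound exposure at 37 C/5% CO2.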
A general note: In qHTS, concentration-response curves come from the screen itself.

A short description of assay [2]: qHTS assay to identify small molecule antagonists of the androgen receptor (AR) signaling pathway - cell viability counter screen (AID 743033; note: nearly all actives have a fitted effect of over 45% in size; note: potency is the fitted concentration of half-maximal effect).
Assay [3] is described as follows: qHTS assay to identify small molecule antagonists of the androgen receptor (AR) signaling pathway using the MDA cell line - cell viability counter screen (AID 743041; note: nearly all actives have a fitted effect of over 45% in size; note: potency is the fitted concentration of half-maximal effect). In short, it runs like this: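 Cytotoxicity counter screen: MDA-kb2 AR-luc cells, compound + R1881, 16 h, 37C, 0% CO2; CellTiter-Fluor added at 15.5 h, fluorescence read after 30 min.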
A short description of assay [4]: qHTS assay to identify small molecule antagonists of the thyroid receptor (TR) signaling pathway - cell viability counter screen (AID 743064). Note: nearly all actives have a fitted effect of over 50% in size. Note: potency is the fitted concentration of half-maximal effect. The essentials: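 GH3.TRE-Luc cells, 4 h pre-plating; cpd + T3 1 nM final; 37 °C 23.5 h; CellTiter-Fluor 30 min; fluorescence read.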
Assay [5] is described as follows: qHTS assay for identifying genotoxic compounds that show differential cytotoxicity against isogenic chicken DT40 cell lines with known DNA damage response pathways - Rev3 mutant cell line (AID 743014). Note: nearly all actives have a fitted effect of over 55% in size. Note: potency is the fitted concentration of half-maximal effect.
A short description of assay [6]: qHTS assay for identifying genotoxic compounds that show differential cytotoxicity against isogenic chicken DT40 cell lines with known DNA damage response pathways - Rad54/Ku70 mutant cell line (AID 743015). Note: nearly all actives have a fitted effect of over 60% in size. Note: potency is the fitted concentration of half-maximal effect.
Assay [7] concerns the target Androgen receptor (Homo sapiens) (UniProt P10275). Nature of the assay: qHTS assay to identify small molecule agonists of the androgen receptor (AR) signaling pathway (AID 743036; active = well fitted activation curve with a large enough effect in the signal ratio in the repeat runs, with a control signal flat, not every such curve was filed as active; the % refers to the signal ratio). The essentials:
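AR-bla HEK293 cells, 2,000/well; 4 h preincubation 37C/5% CO2; compound (DMSO) 16 h at 37C; LiveBLAzer B/G FRET substrate 2 h RT; fluorescence intensity read-out.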

Assay [8] has the same target. The assay is described as follows: qHTS assay to identify small molecule agonists of the androgen receptor (AR) signaling pathway using the MDA cell line (AID 743040; note: nearly all actives have a fitted effect of over 20% in size). In short, it runs like this: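 Luciferase read-out, ONE-Glo, 30 min RT. Cells: MDA-kb2 AR-luc, MMTV promoter with AR and GR response elements. Compound exposure 16 h, 37C, 0% CO2, after 5 h pre-incubation. qHTS agonist mode.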

Assay [9] shares this target. The assay is described as follows: qHTS assay to identify small molecule antagonists of the androgen receptor (AR) signaling pathway using the MDA cell line (AID 743042; note: nearly all actives have a fitted effect of over 55% in size; note: potency is the fitted concentration of half-maximal effect). The essentials:
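MDA-kb2 breast carcinoma cells carrying MMTV-luciferase (AR/GR responsive) were co-treated with compounds and the agonist R1881 for 16 h at 37C. Inhibition read as ONE-Glo luminescence; CellTiter-Fluor fluorescence measured in parallel for cytotoxicity.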

Sequence of Androgen receptor (Homo sapiens) (P10275 whole entry, looked up): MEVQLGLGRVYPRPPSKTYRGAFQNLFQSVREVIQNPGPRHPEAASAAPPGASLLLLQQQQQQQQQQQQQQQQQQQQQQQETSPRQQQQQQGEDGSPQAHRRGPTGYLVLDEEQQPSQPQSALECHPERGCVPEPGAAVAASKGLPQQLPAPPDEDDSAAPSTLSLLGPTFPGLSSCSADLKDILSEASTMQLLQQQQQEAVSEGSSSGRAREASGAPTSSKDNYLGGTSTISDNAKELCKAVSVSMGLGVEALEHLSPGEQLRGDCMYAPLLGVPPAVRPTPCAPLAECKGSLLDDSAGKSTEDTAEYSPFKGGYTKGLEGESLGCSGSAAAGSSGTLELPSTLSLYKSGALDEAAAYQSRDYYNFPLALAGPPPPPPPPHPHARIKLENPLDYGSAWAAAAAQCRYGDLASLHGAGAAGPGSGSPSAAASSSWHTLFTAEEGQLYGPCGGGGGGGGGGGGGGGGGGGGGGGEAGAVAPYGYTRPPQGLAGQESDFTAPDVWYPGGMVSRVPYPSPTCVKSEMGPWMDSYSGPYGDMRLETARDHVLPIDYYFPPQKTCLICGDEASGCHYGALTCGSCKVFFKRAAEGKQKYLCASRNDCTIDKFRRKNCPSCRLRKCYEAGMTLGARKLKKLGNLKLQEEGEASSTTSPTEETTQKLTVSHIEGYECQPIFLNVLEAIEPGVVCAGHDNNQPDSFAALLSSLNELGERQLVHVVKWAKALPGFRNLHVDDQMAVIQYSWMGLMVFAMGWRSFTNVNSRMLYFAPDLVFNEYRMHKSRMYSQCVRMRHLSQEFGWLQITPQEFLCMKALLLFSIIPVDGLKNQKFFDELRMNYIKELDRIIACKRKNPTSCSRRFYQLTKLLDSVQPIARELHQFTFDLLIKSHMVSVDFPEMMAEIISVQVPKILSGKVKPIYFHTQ

On to `Oc1cccc(Nc2ccccc2)c1`, for which the Potency entry in assay [1], in [2], in assay [3] and in [4] was “inactive” throughout.
Consider `O=C1c2ccccc2C(=O)C1c1nc2ccccc2c(Br)c1O`, for which the Potency entry in assay [5], in [6], in assay [2], in assay [3] and in [4] was “inactive” each time.
With `C[C@@H](O[C@H]1OCCN(Cc2n[nH]c(=O)[nH]2)[C@H]1c1ccc(F)cc1)c1cc(C(F)(F)F)cc(C(F)(F)F)c1`, the Potency in assay [1] was 23.7 µM (active); in [6], 23.7 µM (active); in assay [4], 13.3 µM (active). In addition, the result in assay [7] and in [8] was inactive.
Regarding `CN(C)CCN1C(=O)c2ccccc2N(C)c2ccccc21`, the Potency entry in assay [1], in assay [6], in [2] and in [3] was “inactive” each time.
For `CCOC(=O)C1=C(C)NC(C)=C(C(=O)OC)C1c1cccc(Cl)c1Cl` (stereo not drawn), the Potency in assay [1] was 23.7 µM (active); in assay [4], 18.8 µM (active). Moreover, the Potency result in assay [2] and in assay [3] was “inactive” in each case.
As for `c1cc(N(CC2CO2)CC2CO2)ccc1Cc1ccc(N(CC2CO2)CC2CO2)cc1` (stereo not drawn), the Potency in assay [1] was 3.44 µM (active); in assay [6] it was 1.93 µM (active); in assay [2], 54.9 µM (active); in [9], 27.3 µM (active); in assay [4], 13.7 µM (active). The compound was called inactive in assay [8]. The Potency entry in assay [3] was “inactive”.
For `CCC(=O)C1CC(C(C)C)CC=C1C` (stereo not drawn), the Potency result in [1], in [6], in assay [2], in assay [3], in assay [9] and in [4] was “inactive” throughout. Besides, the outcome in assay [7] and in [8] was inactive.
As to `O=[N+]([O-])c1ccc(Nc2ccc(Nc3ccccc3)c(S(=O)(=O)O)c2)c([N+](=O)[O-])c1`, the Potency result in assay [1], in assay [6], in assay [2] and in assay [3] was “inactive” in each case. Moreover, in assay [4], the Potency is 48.6 µM (active).
With `C/C=C(/C(=C/C)c1ccc(O)cc1)c1ccc(O)cc1`, the Potency result in assay [1] and in assay [3] was “inactive” in each case.
Consider `CCCCC(CC)CN` (stereo not drawn), for which the Potency was 55.5 µM (active) in assay [1], 55.5 µM (active) in assay [6] and 44.5 µM (active) in [2]. Besides, the compound was called inactive in [7] and in [8]. The Potency entry in assay [3] and in [9] was “inactive” each time.
`COC(=O)CS`: the Potency entry in [3] and in assay [4] was “inactive” in each case.
Turning to `CCOC(=O)c1ccccc1C(=C1C=C(Br)C(=O)C(Br)=C1)c1cc(Br)c(O)c(Br)c1`, the Potency result in assay [1], in assay [5] and in [2] was “inactive” each time. The Potency in assay [4] was 45.7 µM (active).
With `CC[N+](CC)(CCNC(=O)C(=O)NCC[N+](CC)(CC)Cc1ccccc1Cl)Cc1ccccc1Cl`, the Potency entry in [1], in assay [5], in assay [6], in assay [3] and in assay [4] was “inactive” each time.
Turning to `O=C(O)CCCCCCCCCCCBr`, the Potency entry in [5], in [6], in assay [2], in [3] and in [4] was “inactive” each time.
As for `CC(C)=CC(=O)C=C(C)C`, the Potency entry in assay [1], in [6], in assay [2] and in assay [3] was “inactive” throughout.
Take `Clc1ccc(Nc2nnc(Cc3ccncc3)c3ccccc23)cc1`: the results for the Potency in assay [1] and in assay [6] were 29.8 µM (active) and 26.6 µM (active), respectively. Moreover, the Potency entry in [2], in assay [3] and in [4] was “inactive” each time.
Take `CC1(C)[C@@H](OC(=O)CCC(=O)O)CC[C@]2(C)[C@H]3C(=O)C=C4[C@@H]5C[C@@](C)(C(=O)O)CC[C@]5(C)CC[C@@]4(C)[C@]3(C)CC[C@@H]12`: the Potency result in assay [1], in assay [5], in assay [6], in assay [3] and in assay [4] was “inactive” in each case.
As to `O=C(CCc1ccc(O)cc1)c1c(O)cc(O)cc1O`, the values for the Potency in assay [5] and in [4] were 62.5 µM (active) and 55.7 µM (active), respectively. The Potency result in assay [3] and in assay [9] was “inactive” each time.
For the compound `O=C(O)C[C@H](NC(=O)OCc1ccccc1)C(=O)O`, the Potency entry in [1], in assay [6], in [2], in assay [3] and in assay [4] was “inactive” throughout.
For the compound `C=C(C)C(=O)OCCCCCCCCCCCCC`, the Potency entry in assay [1], in assay [6], in assay [2], in [3] and in assay [4] was “inactive” throughout.
Turning to `CC(C)C[C@H](NC(=O)[C@H](CCc1ccccc1)NC(=O)CN1CCOCC1)C(=O)N[C@@H](Cc1ccccc1)C(=O)N[C@@H](CC(C)C)C(=O)[C@@]1(C)CO1`, the Potency is 0.0119 µM (active) in assay [1], 0.0119 µM (active) in assay [6] and 0.0422 µM (active) in assay [4]. Besides, the Potency result in assay [3] is “inactive”.
Consider `Cc1ccc(Cl)c(Nc2ccccc2C(=O)O)c1Cl`, for which the Potency entry in assay [6], in assay [2], in [3] and in assay [4] was “inactive” in each case.
As for `CCCCCCCCC(CCCCCC)C(=O)O` (stereo not drawn), the Potency result in [1], in [6], in assay [2], in [3] and in [4] was “inactive” each time.
Consider `C=CC(=O)OCC1CC2CC1C1CCC(COC(=O)C=C)C21` (stereo not drawn), for which the Potency is 24.3 µM (active) in [5] and 19.3 µM (active) in assay [6].
As to `C[C@@H]1CC(=O)NN=C1c1ccc(NN=C(C#N)C#N)cc1`, the Potency is 18.8 µM (active) in assay [1]; 18.8 µM (active) in assay [5]; 21.1 µM (active) in [6]; 29.8 µM (active) in [3]; 15 µM (active) in assay [4]. In assay [8], the result was inactive.
Take `CO/N=C(/C(=O)N[C@@H]1C(=O)N2C(C(=O)O)=C(COC(N)=O)CS[C@H]12)c1ccco1`: the Potency result in assay [1], in [6], in assay [2], in [3] and in assay [4] was “inactive” each time.
Regarding `O=C1c2ccccc2C(=O)C1c1ccc(Br)cc1`, the Potency result in assay [1], in assay [6], in [2], in assay [3], in assay [9] and in [4] was “inactive” each time. Moreover, in assay [8], the compound was classed as inactive.
For `OC(CCN1CCCC1)(c1ccccc1)C1CCCCC1` (stereo not drawn), the Potency in assay [1] is 11.4 µM (active). The result in [7] and in assay [8] was inactive. For the same compound, the Potency entry in [3] and in assay [9] was “inactive” throughout.
On to `C=CC(=O)[O-].C=CC(=O)[O-].[Zn+2]`, for which the Potency result in assay [1], in [6], in assay [2], in assay [3] and in [4] was “inactive” throughout.
